Inconclusive results are not listed. The source made the active and inactive calls. Unless noted, the call rests on the fitted dose curve; in most records, active means well fitted curve in the direction sought with a large enough effect in the repeat runs; inconclusive means weak or mixed curves; inactive means no such curve, though single readings can be large; an effect the other way counts as inactive or inconclusive.

A short description of assay [1]: qHTS assay to identify small molecule antagonists of the estrogen related receptor (ERR) signaling pathway from Tox21 library - cell viability counter screen (AID 1224834). Further: nearly all actives have a fitted effect of over 30% in size. The gist of the method:
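ERR cells, 2,000/well; 6 h settle at 37 C/5% CO2; pin-tool compound transfer in DMSO; 17.5 h at 37 C; CellTiter-Fluor, 30 min; fluorescence intensity.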
Background: In qHTS, concentration-response curves come from the screen itself.

Assay [2] has as its target Luciferin 4-monooxygenase (Photinus pyralis) (UniProt P08659). The assay is described as follows: qHTS assay to identify small molecule inhibitors of firefly luciferase (AID 1224835). Further: nearly all actives have a fitted effect of over 25% in size. The gist of the method: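 Inhibition of purified Photinus luciferase is measured by luminescence. Substrate levels (D-luciferin, ATP) sit at their KM values. Each compound is tested in a concentration series.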

The nature of assay [3]: qHTS assay to identify small molecule agonists of the constitutive androstane receptor (CAR) signaling pathway - cell viability counter screen (AID 1224836). Further: nearly all actives have a fitted effect of over 45% in size. In outline:
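Viability read-out: CellTiter-Fluor fluorescence after 23 h compound exposure at 37 C/5% CO2 in double-stable HepG2-CYP2B6-hCAR cells, with PK11195 present at 0.75 uM final; compounds tested in 15-point titration.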

A short description of assay [4]: qHTS assay to identify small molecule antagonists of the estrogen related receptor signaling pathway with the pleiotropic PPARgamma coactivator (PGC) from Tox21 10K library - cell viability counter screen (AID 1224840; active means well fitted cell-killing curve with a large enough effect in the repeat runs, not every such curve was filed as active; further: nearly all actives have a fitted effect of over 40% in size). The gist of the method:
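Multiplexed viability counter screen in the PGC/ERR cell line: cells treated with DMSO-dissolved compounds for 17.5 hours at 37 C, then viability measured as CellTiter-Fluor fluorescence.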

In assay [5] the target is Nuclear receptor subfamily 1 group I member 3 (Homo sapiens) (UniProt Q14994). Nature of the assay: qHTS assay to identify small molecule antagonists of the constitutive androstane receptor (CAR) signaling pathway (AID 1224838).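 Further: HepG2 cells stably expressing hCAR with CYP2B6 luciferase reporter stimulated by CITCO; nearly all actives have a fitted effect of over 40% in size.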 The gist of the method:
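Antagonist mode used CITCO at a final 50 nM to activate CAR in human hepatoma HepG2 cells carrying stable hCAR and a 2.2 kb CYP2B6 promoter-luciferase construct. Compounds were tested at 15 concentrations over 24 h, with luminescence as the end point.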

A short description of assay [6]: qHTS assay to identify small molecule antagonists of the estrogen related receptor signaling pathway with the pleiotropic PPARgamma coactivator (PGC) from Tox21 10K library (AID 1224841; call rule not given here; further: actives are mostly falling curves and most rising ones were filed inactive; nearly all actives have a fitted effect of over 50% in size). In outline:
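Steps: plate 2,000 PGC/ERR cells per well; incubate 6 h at 37 C with 5% CO2; transfer compounds from DMSO stocks by pin tool; incubate 18 h at 37 C; add One-Glo; measure luminescence 30 min later.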

A short description of assay [7]: qHTS assay to identify small molecule agonists of the estrogen related receptor signaling pathway with the pleiotropic PPARgamma coactivator (PGC) from Tox21 10K library (AID 1224842). Further: nearly all actives have a fitted effect of over 15% in size. In outline:
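Luminescence from One-Glo (30 min, room temperature) measured after PGC/ERR cells had 18 h at 37 C with pinned compound (23 nL in DMSO). Cells had been seeded at 2,000 per well and pre-incubated 6 h.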

The nature of assay [8]: qHTS assay to identify small molecule antagonists of the constitutive androstane receptor (CAR) signaling pathway - cell viability counter screen (AID 1224837). Further: nearly all actives have a fitted effect of over 45% in size. In outline: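 Viability was measured with CellTiter-Fluor in a HepG2 line carrying stably transfected hCAR and a CYP2B6-2.2kb construct. Cells were exposed for 23 hr at 37 C to 15 compound concentrations with 50 nM CITCO as agonist.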

Assay [9] has as its target Nuclear receptor subfamily 1 group I member 3 (Homo sapiens) (UniProt Q14994). The assay is described as follows: qHTS assay to identify small molecule agonists of the constitutive androstane receptor (CAR) signaling pathway (AID 1224839). Further: nearly all actives have a fitted effect of over 15% in size. The gist of the method: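 Luminescence read-out (ONE-Glo, 30 min, room temperature) from double-stable HepG2-CYP2B6-hCAR cells exposed 24 h to 15-point compound series in presence of 0.75 uM PK11195 final.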
Potency means the concentration at half of the fitted maximal effect.

Luciferin 4-monooxygenase (Photinus pyralis), sequence (P08659 whole entry, looked up): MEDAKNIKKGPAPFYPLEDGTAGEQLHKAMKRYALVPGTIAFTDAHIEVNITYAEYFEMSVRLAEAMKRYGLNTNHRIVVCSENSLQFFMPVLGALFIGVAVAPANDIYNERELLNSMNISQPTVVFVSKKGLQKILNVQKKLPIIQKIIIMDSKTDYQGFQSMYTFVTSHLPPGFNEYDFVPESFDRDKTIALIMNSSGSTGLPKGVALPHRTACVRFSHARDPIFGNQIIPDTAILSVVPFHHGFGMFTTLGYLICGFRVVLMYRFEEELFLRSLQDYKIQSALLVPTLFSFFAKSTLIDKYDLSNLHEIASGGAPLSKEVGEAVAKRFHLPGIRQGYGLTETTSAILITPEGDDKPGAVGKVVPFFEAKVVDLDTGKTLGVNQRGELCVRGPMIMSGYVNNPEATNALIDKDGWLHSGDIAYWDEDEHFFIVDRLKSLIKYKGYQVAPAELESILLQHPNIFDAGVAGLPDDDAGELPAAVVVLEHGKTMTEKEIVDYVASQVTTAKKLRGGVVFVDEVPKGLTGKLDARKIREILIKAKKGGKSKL
Nuclear receptor subfamily 1 group I member 3 (Homo sapiens), sequence (Q14994 whole entry, looked up): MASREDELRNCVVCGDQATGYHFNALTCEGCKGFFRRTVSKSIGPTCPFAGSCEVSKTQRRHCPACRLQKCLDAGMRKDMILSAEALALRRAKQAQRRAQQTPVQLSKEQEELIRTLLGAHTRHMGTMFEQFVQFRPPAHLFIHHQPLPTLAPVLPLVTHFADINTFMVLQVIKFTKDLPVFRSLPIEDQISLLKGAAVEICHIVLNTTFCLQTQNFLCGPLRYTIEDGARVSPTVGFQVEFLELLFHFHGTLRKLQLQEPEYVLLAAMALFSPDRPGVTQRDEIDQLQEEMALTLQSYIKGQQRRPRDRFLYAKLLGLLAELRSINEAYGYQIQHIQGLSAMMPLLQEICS

On to `Nc1ccc(N=Nc2ccccc2)c(N)c1`, for which the Potency was 26.7 µM (active) in assay [1], 2.47 µM (active) in assay [2], 30 µM (active) in [3] and 26.7 µM (active) in assay [4].

Consider `C=C1C[C@@]23CC[C@H]4[C@@](C)(CCC[C@@]4(C)C(=O)O[C@@H]4O[C@H](CO)[C@@H](O)[C@H](O)[C@H]4O)[C@@H]2CC[C@]1(O[C@@H]1O[C@H](CO)[C@@H](O)[C@H](O[C@@H]2O[C@H](CO)[C@@H](O)[C@H](O)[C@H]2O)[C@H]1O[C@@H]1O[C@H](CO)[C@@H](O)[C@H](O)[C@H]1O)C3`, for which the Potency entry in assay [1], in [2], in assay [3], in [5], in assay [6] and in assay [7] was “inactive” each time.

Consider `O=C1c2ccccc2C(=O)C1c1nc2ccccc2c(Br)c1O`, for which the Potency result in assay [1], in assay [3] and in [4] was “inactive” each time. Further, the Potency in assay [2] is 17.8 µM (active).

In the case of `CC(CC1c2ccccc2CCc2ccccc21)CN(C)C` (stereo not given), the Potency in assay [1] was 33.5 µM (active); in assay [8] it was 29.8 µM (active). Besides, the Potency result in [2] and in assay [4] was “inactive” throughout.

With `CN1CCCC(CC2c3ccccc3Sc3ccccc32)C1` (stereo not given), in [1], the Potency is 26.6 µM (active). For the same molecule, the Potency entry in assay [2], in assay [8] and in assay [6] was “inactive” each time.

Take `CN1C(C(=O)Nc2ccccn2)=C(O)c2sccc2S1(=O)=O`: the Potency result in [1], in assay [3], in assay [8], in assay [5], in assay [9] and in [4] was “inactive” in each case.

As to `Cc1ccco1`, the Potency entry in [1], in assay [2], in assay [3], in [5], in [9] and in [4] was “inactive” in each case.

For the molecule `CCOC(=O)c1ccc(O)c(O)c1`, the Potency result in assay [1], in [2], in [8], in assay [5] and in assay [4] was “inactive” in each case.

For the molecule `C[C@@H](CN(C)C)CN1c2ccccc2Sc2ccccc21`, the Potency in assay [1] was 26.6 µM (active). In addition, the Potency result in assay [2], in assay [5], in [4], in assay [6] and in assay [7] was “inactive” throughout.

For `COc1cc(Nc2c(C#N)cnc3cc(OCCCN4CCN(C)CC4)c(OC)cc23)c(Cl)cc1Cl`, the Potency in assay [1] was 9.44 µM (active). Also, the Potency entry in assay [2], in assay [3] and in assay [4] was “inactive” throughout.

For the molecule `CCCCCCCCCI`, the Potency entry in assay [1], in assay [3], in assay [8], in assay [5], in assay [9] and in [4] was “inactive” throughout. In addition, the Potency entry in [6] was “inactive”. For the same molecule, in assay [7], the Potency was 8.79 µM (active).

Turning to `OC(CCN1CCCC1)(c1ccccc1)C1CCCCC1` (stereo not given), the Potency result in assay [1], in [2], in [3] and in assay [4] was “inactive” each time.

With `Cc1cc(=O)c2c(O)c3c(O)cc(=O)c4c3c3c(cc(O)c1c23)C(C)(C)C=4O`, the Potency in assay [1] was 1.46 µM (active); in [5], 2.59 µM (active). In assay [2], the Potency result was “inactive”.

Regarding `O=c1cc(-c2ccccc2)oc2cc(O)cc(O)c12`, the Potency was 30.6 µM (active) in assay [1], 2.52 µM (active) in assay [2] and 30.6 µM (active) in assay [9]. Besides, the Potency entry in assay [5] is “inactive”.

As for `C[C@H]1C[C@H](O)c2ccsc2S1(=O)=O`, the Potency entry in assay [1], in [2], in [3], in [5], in assay [9] and in [4] was “inactive” in each case. In addition, the Potency result in assay [6] and in assay [7] was “inactive” in each case.

`Cc1[nH]cnc1CN1CCc2c(c3ccccc3n2C)C1=O`: the Potency entry in assay [1], in assay [2], in assay [3], in assay [5], in assay [9] and in assay [4] was “inactive” throughout. Moreover, in assay [7], the Potency result was “inactive”.

For `Cc1c(C)c2c(c(C)c1OC(=O)CCC(=O)OCCO)CC[C@@](C)(CCC[C@H](C)CCC[C@H](C)CCCC(C)C)O2`, the Potency result in assay [1], in assay [2], in assay [5], in [9] and in assay [7] was “inactive” each time. Further, the Potency in assay [6] was 21.1 µM (active).

Regarding `CN1C(=O)OC(C)(C)C1=O`, the Potency result in assay [1], in assay [2], in assay [3], in [5], in [4] and in [6] was “inactive” throughout. For the same molecule, the Potency result in assay [7] was “inactive”.

As to `C[C@@H](O)[C@H]1C(=O)N2C(C(=O)O)=C([C@H]3CCCO3)S[C@H]12`, the Potency result in assay [1], in assay [2], in assay [3] and in assay [4] was “inactive” each time.

In the case of `O=C(CCCN1CC=C(n2c(=O)[nH]c3ccccc32)CC1)c1ccc(F)cc1`, the Potency in [1] was 33.5 µM (active). The Potency entry in [2], in [3], in [5] and in assay [4] was “inactive” in each case.

Consider `C[C@@H](O[C@H]1OCCN(Cc2n[nH]c(=O)[nH]2)[C@H]1c1ccc(F)cc1)c1cc(C(F)(F)F)cc(C(F)(F)F)c1`, for which the Potency in [1] was 26.6 µM (active); in assay [6], 29.8 µM (active). Further, the Potency entry in assay [2], in assay [8] and in [7] was “inactive” each time.

On to `CC(C)c1nc(CN(C)C(=O)N[C@H](C(=O)N[C@@H](Cc2ccccc2)C[C@H](O)[C@H](Cc2ccccc2)NC(=O)OCc2cncs2)C(C)C)cs1`, for which the Potency is 13.3 µM (active) in [1] and 23.7 µM (active) in assay [6]. The Potency result in [2], in assay [5], in assay [9] and in assay [7] was “inactive” throughout.

Regarding `COc1ccccc1N1CCN(CCCCNC(=O)c2ccc(-c3ccc(C(C)=O)cc3)cc2)CC1`, the Potency result in assay [2], in assay [3], in [8] and in assay [4] was “inactive” throughout.

As to `COc1ccccc1N1CCN(CC(O)COc2cccc3ccccc23)CC1` (stereo not given), the Potency result in assay [2], in assay [3], in assay [5] and in assay [9] was “inactive” each time.

As for `CC(=O)[C@H]1[C@H](C#N)C[C@H]2[C@@H]3CC=C4C[C@@H](O)CC[C@]4(C)[C@H]3CC[C@@]21C`, the Potency entry in [2], in [3], in assay [8], in assay [4], in [6] and in assay [7] was “inactive” each time.

With `CCOC(=O)c1ccccc1C(=C1C=C(Br)C(=O)C(Br)=C1)c1cc(Br)c(O)c(Br)c1`, the Potency in assay [2] is 66.8 µM (active); in assay [6], 51.3 µM (active). Besides, the Potency result in assay [3] and in [7] was “inactive” in each case.

As for `O=C=Nc1cccc(C(F)(F)F)c1`, the Potency entry in assay [2], in [3], in [8] and in assay [7] was “inactive” in each case.

For the molecule `NC1[C@H]2CN(c3nc4c(cc3F)c(=O)c(C(=O)O)cn4-c3ccc(F)cc3F)C[C@@H]12` (stereo not given in full), the Potency result in [2], in assay [3], in [5] and in assay [6] was “inactive” each time.

Turning to `CC(C)Nc1cccnc1N1CCN(C(=O)c2cc3cc(NS(C)(=O)=O)ccc3[nH]2)CC1`, the Potency entry in [2], in [3], in [8], in [5], in assay [4] and in [6] was “inactive” throughout. In assay [7], the Potency entry was “inactive”.

On to `COc1cc(N)c(Cl)cc1C(=O)NC1CCN(CCCOc2ccc(F)cc2)CC1OC` (stereo not given), for which the Potency result in assay [2], in assay [3] and in assay [7] was “inactive” each time.

Consider `Oc1cccc(O)c1O`, for which the Potency result in [2], in assay [8], in [5], in assay [4] and in assay [6] was “inactive” in each case. Besides, the Potency in assay [7] is 8.56 µM (active).

Take `COC(=O)[C@H]1[C@H]2C[C@@H]3c4[nH]c5cc(OC)ccc5c4CCN3C[C@H]2C[C@@H](OC(=O)/C=C/c2ccc(O)c(OC)c2)[C@@H]1OC`: the Potency entry in assay [2], in assay [3], in [8], in assay [5], in assay [9] and in [4] was “inactive” each time. In addition, the Potency result in [7] is “inactive”.

The values are drawn from PubChem BioAssay (Tox21).
